By inhibition is commonly meant the drop in the measured response relative to a control, in per cent.

Drawing on PubChem BioAssay AID588405 (Sanford-Burnham Center for Chemical Genomics, 2011), this text covers inhibition for 59 molecules.

Several values for one entry are separate records, joined by “and”; a condition that tells them apart may be missing. Equal values may be shown once. Hit rate of the full screen: of about 360,000 compounds, about 6,200 (1.7%) were called active. The full list was thinned out, with actives kept by preference. Values without a mark were called inactive.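 How the source made its calls: active means inhibition of at least 50% at 20 µM; inactive means the rest.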

A short description of this test: Peg3 promoter-driven luciferase inhibitors, primary screen, cell-based, HeLa, luciferase luminescence (AID 588405). To be noted: HeLa PEG-Prom luciferase reporter, overnight, at 20 µM, hits give high values. Background: Reporter assays use an easily measured gene product as a stand-in for the process of interest.
Regarding `COC1C(O)C(C)OC(OC2CCC3(C=O)C(CCC4C3CCC3(C)C(C5=CC(=O)OC5)CCC43O)C2)C1O` (centres undefined), the inhibition was 105% (active). For `CN(C)c1nc(N(C)C)nc(N(C#N)CCCl)n1`, the inhibition was -5.34%. The result for `Cc1ccc(C)c(NC2=NCCCS2)c1` reads 4.99%; that for `CCN1CCN(Cc2cc(OC)c3c(c2)OCO3)CC1`, 14.7%; that for `CCCCCn1c(=O)c(C(=O)NCc2ccccn2)c(O)c2ccccc21`, 15.5%. On to `CCOc1ccc(-c2cc(C)[n+](CCN(CC)CC)c(-c3ccc(OCC)cc3)c2)cc1`, for which the inhibition is 53.3% (active). In the case of `CCN1c2nc3c(C)cccn3c(=O)c2CC2(C(=O)N(C)C(=O)N(C)C2=O)C1C` (centres undefined), the inhibition was 4.11%. As for `COc1ccc(C(=O)CC2C(=O)N(C)C(=O)N(C)C2=O)cc1`, the inhibition is 13.1%. As for `CC(=O)Nc1ccccc1C(=O)OCC(=O)c1cccc2ccccc12`, the inhibition was -26.1%. For `CN(C)CC1Oc2ccccc2OC1(O)c1ccccc1` (centres undefined), the inhibition is 103% (active). To `COc1ccc(N=Cc2c(O)n(C)c(=O)[nH]c2=O)cc1` belongs -20.6%; to `O=C(OCCN1CCOCC1)C1(c2ccccc2)CCCC1`, 6.31%; to `O=C1C2(Cl)C3(Cl)C4(Cl)C(Cl)(Cl)C5(Cl)C3(Cl)C1(Cl)C5(Cl)C24Cl` (centres undefined), 86.1% (active). In the case of `CCOC(=O)c1c(C)c(C(=O)N2CCC3(CC2)OCCO3)c(C)n1CC`, the inhibition is 13.1%.

As to `CC1=C(C(=O)Nc2ccccc2)S(=O)(=O)CCO1`, the inhibition was 9.24%. On to `O=P(OC1=CCCCC1)(c1ccccc1)c1ccccc1`, for which the inhibition was 8.64%.

Take `C=CCn1c(O)c(/C=N/N2CCOCC2)c(=O)[nH]c1=S`: the inhibition is -0.23%. As for `Cc1cc(-c2ccc(N)c(C)c2)ccc1N`, the inhibition was -45.4%. Take `CC1C(=O)OC2CCN3CC=C(COC(=O)C(C)(O)C1(C)O)C23` (centres undefined): the inhibition was -0.84%. To `CCN(CC)C(=O)c1ccc(NC(=O)c2cc(-n3cnnc3)ccc2Cl)cc1` belongs 5.1%. The result for `COc1cccc(C(c2nnnn2-c2ccc3c(c2)OCCO3)N2CCC3(CC2)C(=O)NCN3c2ccccc2)c1OC` (centres undefined) reads 45.9%; that for `CCN1CCN(c2ccc([N+](=O)[O-])cc2C#N)CC1`, 13.3%; that for `CCN1C(=O)NC(=O)C2(CCCC2)C1=O`, -7.97%. The result for `O=C1NC(=O)N(c2ccc(F)cc2)C(=O)/C1=C/c1ccc2c(c1)CCCN2Cc1ccccc1` reads 12.7%.

On to `CCCCCCCCCCCCn1ccc(=N)cc1`, for which the inhibition was 72.5% (active). The result for `CC1CC=CCC12C(=O)NC(=S)NC2=O` (centres undefined) reads 4.94%; that for `CCOc1ccc(CN(CCCl)CCCl)cc1C(=O)OC`, 21.9%; that for `COc1ccccc1N=C1SCCCN1C`, 4.44%. To `O=C(NC(=S)N1C[C@H]2C[C@H](C1)c1cccc(=O)n1C2)c1ccc(F)cc1` belongs 10.8%; to `CC(Cc1ccccc1)NCCC(c1ccccc1)c1ccccc1` (centres undefined), 69.5% (active); to `CC(=CCOc1ccc2ccc(=O)oc2c1)C1=CC(=O)C(C)(C)O1`, 62.4% (active). To `CC1(C)Cc2c(C#N)c(N3CCNCC3)nc(-c3ccco3)c2CS1` belongs 78.3% (active); to `CC1([N+](=O)[O-])COP(=O)(Nc2ccc(F)cc2)OC1` (centres undefined), 3.6%; to `O=[N+]([O-])c1ccc(C2C3C(c4ccccc4)=NC4(CCCCC4)N32)cc1` (centres undefined), 23.4%.

`O=C(O)CCn1cc(C=C2C(=O)NC(=S)NC2=O)c(-c2cccc(Br)c2)n1`: the inhibition is -1.73%. The result for `COC(=O)C1=C(c2ccc(Cl)c(C(F)(F)F)c2)C[C@@H]2CC[C@H]1N2C(=O)NC1CC1` reads -0.39%; that for `COc1cc(-n2c(=S)[nH]c3ccc(C)cc3c2=O)c(Cl)cc1Cl`, 30.3%; that for `CC(=O)OC1C2(CC3N4C(=O)C5(CO)SSC4(CC31O)C(=O)N5C)OC(C)C(C)(C)C2=O` (centres undefined), 99.3% (active). The result for `CN1CCN(Cc2ccccc2C(F)(F)F)CC1` reads -6.7%; that for `COc1ccccc1NC(=O)N1C[C@@H]2C[C@@H](C1)c1cccc(=O)n1C2`, -1.31%; that for `O=C1NCN(c2ccccc2)C12CCN(C(c1cccs1)c1nnnn1C1CCCCC1)CC2` (centres undefined), 22%.

As for `COc1ccc(-n2nnnc2C(c2cccc3ccccc23)N2CCC(n3c(=O)[nH]c4ccccc43)CC2)cc1` (centres undefined), the inhibition was 50.2% (active). To `O=C(CSC1c2ccccc2-c2ccccc21)N/N=C/c1ccccc1` belongs 28.7%. As to `Cc1cc(OCc2cc(C(=O)O)oc2C)c2c3c(c(=O)oc2c1)CCCC3`, the inhibition is 0.36%.

On to `CC(C)CN1Cc2cc(N3CCCCC3)ccc2-n2nncc2C1`, for which the inhibition is -1.02%. Turning to `COC(=O)[C@@H]1C(OC(=O)c2ccccc2)CC2CCC1N2C` (some centres undefined), the inhibition was -10.5%.

As for `CC(C)n1c(=O)c(C=Nc2ccc(Br)cc2)c(O)n(Cc2ccco2)c1=O`, the inhibition is 8.27%. The result for `COP(=O)(OC)C(NC(=O)c1ccc(C)cc1)C(Cl)(Cl)Cl` (centres undefined) reads -13.6%. The result for `CC(C)N(CC#CCC1(O)c2ccccc2-c2ccccc21)C(C)C` reads -15.7%.

Take `Nc1ccc([N+](=O)[O-])cc1`: the inhibition is -3.82%. The result for `CN(C)C(=O)Oc1cc(OC(=O)N(C)C)cc(C(O)CNC(C)(C)C)c1` (centres undefined) reads 4.25% and -0.27%; that for `CNCC(O)c1cc(F)c(OCc2ccccc2)c(OCc2ccccc2)c1F` (centres undefined), 100% (active).

Regarding `C[C@]12CC[C@H](O)C[C@H]1CC[C@@H]1C2CC[C@]2(C)[C@@H](C3=CC(=O)OC3)[C@@H](O)C[C@]12O` (some centres undefined), the inhibition is 112% (active). Turning to `COc1cc(OC)cc(C2(C#N)CCN(C)CC2)c1`, the inhibition is 16.1%. `CN1CCC(N(C)Cc2cccnc2)CC1`: the inhibition was -0.72%. In the case of `C[C@]12CCC3C(CC[C@H]4[C@H](O)[C@H](O)CC[C@]34C)C1CC[C@@H]2O` (some centres undefined), the inhibition was 0.2%. The result for `CC(=O)c1ccc(OC(NC(=O)Cc2ccccc2)C(Cl)(Cl)Cl)cc1` (centres undefined) reads -5.19%; that for `CCCOC(=O)C1C2c3ccccc3C(c3ccccc32)C1C(=O)O` (centres undefined), 12.7%; that for `CC12CCC(O)CC1CCC1C2CCC2(C)C(C(=O)CC(O)C(F)(F)F)CCC12` (centres undefined), -18.9%.
